This is an account of results in PubChem BioAssay (NCATS).

Structures are written as SMILES. Inconclusive results are not listed. Unmarked numbers belong to inactive results. Active and inactive are the calls of the source. The call rests on the fitted dose curve; in most records, active means well fitted inhibition curve with a large enough effect; inconclusive means small, poorly fitted or top-dose-only effect, or effect the other way; inactive means flat fitted curve, though single readings scatter.
On the % scale 0 is the no-effect control and ±100 the full control effect; potency means the concentration at half of the fitted maximal effect.

Sequence of ATP-dependent 6-phosphofructokinase (Trypanosoma brucei brucei) (O15648 whole entry, looked up): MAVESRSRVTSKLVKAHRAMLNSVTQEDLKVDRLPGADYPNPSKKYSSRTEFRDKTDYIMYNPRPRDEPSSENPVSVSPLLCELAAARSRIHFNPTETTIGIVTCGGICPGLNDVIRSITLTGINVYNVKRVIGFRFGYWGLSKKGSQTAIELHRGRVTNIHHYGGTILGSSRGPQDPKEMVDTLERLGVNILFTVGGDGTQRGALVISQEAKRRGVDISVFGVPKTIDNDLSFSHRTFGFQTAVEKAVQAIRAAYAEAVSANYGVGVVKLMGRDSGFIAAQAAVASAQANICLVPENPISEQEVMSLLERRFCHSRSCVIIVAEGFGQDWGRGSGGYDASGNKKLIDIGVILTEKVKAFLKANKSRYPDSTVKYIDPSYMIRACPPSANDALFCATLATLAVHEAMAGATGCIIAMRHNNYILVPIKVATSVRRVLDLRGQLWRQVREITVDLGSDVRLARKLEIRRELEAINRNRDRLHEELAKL

This assay addresses ATP-dependent 6-phosphofructokinase (Trypanosoma brucei brucei) (UniProt O15648). The assay is described as follows: qHTS Assay to Find Inhibitors of T. brucei phosphofructokinase: hit validation (AID 492961).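 On activity change, negative = inhibition: luminescence reports ADP formed as PFK phosphorylates fructose-6-phosphate with ATP.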 As to conditions: T. brucei PFK, ADP-Glo luminescence; series mostly up to 51.4 µM; activity change, negative = inhibition: at the top concentration. Summed up:
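ADP-Glo luminescence read-out of ADP formed by 1.25 nM PFK from 0.1 mM ATP and 0.5 mM F6P (TEA pH 8.0, 45 min, RT). Compounds titrated; activity normalized to no-enzyme and full-enzyme controls.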
`CNC(=O)OCc1cccc(COC(=O)NC)n1`: the “activity change, negative = inhibition” value is -2.44%.
Same read-out and setting: under `CC(O)CN(C)C` (stereo unspecified) stands 11.7%.
On the same count and under the same terms, under `O=P(O)(O)OC[C@H](O)CO` stands 12.2%; under `C[Se]CC[C@H](N)C(=O)O`, -0.346%; under `CC(=O)Nc1ccc(OC(=O)c2ccccc2O)cc1`, -6.68%.
The same measure, in the same setting: under `CSc1nc2cc(Oc3cccc(Cl)c3Cl)c(Cl)cc2[nH]1` stands -2.92%.
As for `Cc1cc(-c2ccc(N=Nc3c(S(=O)(=O)O)cc4cc(S(=O)(=O)O)cc(N)c4c3O)c(C)c2)ccc1N=Nc1c(S(=O)(=O)O)cc2cc(S(=O)(=O)O)cc(N)c2c1O`, the Potency is 28.2 µM (active).
Consider `ClC(Cl)Cl`, for which the “activity change, negative = inhibition” value was -0.498%.
Still for that read-out and setting: under `O=C(NNCS(=O)(=O)O)c1ccncc1` stands 0%; under `CC1(C)S[C@@H]2[C@H](NC(=O)C3(N)CCCCC3)C(=O)N2[C@H]1C(=O)O`, -1.86%; under `CC(C)[C@@H](N)C(=O)O`, 7.66%.
Same read-out and setting: the result for `O=C(CCCN1CCC(C(=O)c2ccc(F)cc2)CC1)c1ccc(F)cc1` reads 2.16%.
The same measure, in the same setting: under `O=[n+]1ccn([O-])c2ccccc21` stands -7.81%.
For the compound `COc1cc(C)c(/C=C/C(C)=C/C=C/C(C)=C/C(=O)O)c(C)c1C`, the “activity change, negative = inhibition” value is 7.99%.
Same read-out and setting: the result for `CN=C1C=CC(=C(c2ccc(N(C)C)cc2)c2ccc(N(C)C)cc2)C=C1` reads -15.3%; that for `NC(=O)Oc1ccc(Cc2ccccc2)cc1`, -25.3%.
Consider `CC(C)(C)CC(C)(C)c1ccc(OCCO)cc1`, for which the “activity change, negative = inhibition” value is 4.02%.
Still for that read-out and setting: under `Cc1ncc(C[n+]2csc(CCO)c2C)c(N)n1` stands 8.23% [at 24.3 µM].
As for `NCCN`, the “activity change, negative = inhibition” value was 9.08%.
Same read-out and setting: under `C=CC(C)(O)CC/C=C(\C)CCC=C(C)C` (stereo unspecified) stands 3.09%; under `CN1CCCC(CN2c3ccccc3Sc3ccccc32)C1` (stereo unspecified), 3.37%; under `CC(C)(Oc1ccc(C2CCCc3ccccc32)cc1)C(=O)O` (stereo unspecified), 0%.
On the same count and under the same terms, under `C[C@H](N)C(=O)N[C@@H](C)P(=O)(O)O` stands -0.703%; under `OCl`, 1.28%.
For the compound `CC1=CC(=C(c2ccc(N)cc2)c2ccc(N)cc2)C=CC1=N`, the “activity change, negative = inhibition” value was -3.57%.
Still for that read-out and setting: the result for `C=CCN1CCCC1CNC(=O)c1cc(S(N)(=O)=O)cc(OC)c1OC` (stereo unspecified) reads 4.49%.
On the same count and under the same terms, under `CC(C)NCC(O)COc1ccccc1-n1cccc1` (stereo unspecified) stands -2.01%; under `COC(=O)CCC[N+](C)(C)C`, -7.86%; under `Nc1nc(=O)n([C@@H]2CS[C@H](CO)O2)cc1F`, 22.4%.
Same read-out and setting: under `CC(C)(CO)[C@@H](O)C(=O)NCCC(=O)NCCSSCCNC(=O)CCNC(=O)[C@H](O)C(C)(C)CO` stands -15.8%; under `Cc1ccc(C(C)(C)c2ccc(C)cc2)cc1`, 1.04%; under `Cc1ncc[nH]1`, -3.29%.
Turning to `N=C(N)c1ccc(/C=C/c2ccc(C(=N)N)cc2O)cc1`, the “activity change, negative = inhibition” value is -10.7%.
Take `CC(C)OC(=O)Nc1ccc2nc(-c3cscn3)[nH]c2c1`: the “activity change, negative = inhibition” value was 0%.
Still for that read-out and setting: the result for `C=CC[C@@H]1/C=C(\C)C[C@H](C)C[C@H](OC)[C@H]2O[C@@](O)(C(=O)C(=O)N3CCCC[C@H]3C(=O)O[C@H](/C(C)=C/[C@@H]3CC[C@@H](O)[C@H](OC)C3)[C@H](C)[C@@H](O)CC1=O)[C@H](C)C[C@@H]2OC` reads 12.3%.
Same read-out and setting: the result for `CCOC(=O)C1=C(COCCN)NC(C)=C(C(=O)OC)C1c1ccccc1Cl` (stereo unspecified) reads 2.12%.
